Here are results for twelve molecules from PubChem BioAssay (NCATS).

Results filed as inconclusive are left out. Unmarked numbers belong to inactive results. The source made the active and inactive calls. Calls follow the shape of the dose curve; as a rule, active = well fitted cell-killing curve with a large enough effect; inconclusive = small, poorly fitted or top-dose-only effect; inactive = flat fitted curve, though single readings scatter.
% is scaled to controls: 0 for no effect and ±100 for the full control effect; potency is read from the fitted curve at half-maximal effect.

A short description of this test: Cellular viability qHTS for adrenocortical cancer (ACC) cell line SW-13 (AID 1963989). Also: nearly all actives have a fitted effect of over 65% in size.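 As to activity (max response): cells grown in serum-free medium with ITS supplement.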 As to conditions: SW-13 ACC cells viability, CellTiter-Glo, 48 h; activity (max response): stronger effect = lower value. The essentials:
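48 h treatment, SW-13 in ITS/DMEM serum-free; doses up to 46 uM; readout CellTiter-Glo luminescence; curve fit four-parameter logistic.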
(Quantitative high-throughput screening tests each substance at several concentrations.)
Regarding `O=C(CCl)c1ccc(Cl)cc1Cl`, the activity (max response) is -3.67%.

Take `CCN(Cc1ccc(Cl)nc1)/C(=C/[N+](=O)[O-])NC`: the activity (max response) was 3.71%.

`CN1CCC(O)(c2ccc(F)cc2)C(C(=O)c2ccc(F)cc2)C1` (configuration not stated): the activity (max response) is 0.424%.

Regarding `C[C@@H]1CC[C@@]2(OC1)O[C@H]1C[C@H]3[C@@H]4CC=C5C[C@@H](O[C@@H]6O[C@H](CO)[C@@H](O[C@@H]7O[C@@H](C)[C@H](O)[C@@H](O)[C@H]7O)[C@H](O)[C@H]6O[C@@H]6O[C@@H](C)[C@H](O)[C@@H](O)[C@H]6O)CC[C@]5(C)[C@H]4CC[C@]3(C)[C@H]1[C@@H]2C`, the Potency was 3.55 µM (active).

As for `CC(C)(C)c1ccc(O)cc1`, the activity (max response) was 9.89%.

As for `CO/C1=C/C(C)=C\[C@@H](C)[C@@H](O)[C@@H](C)C/C(C)=C\C=C/[C@H](OC)[C@@H]([C@@H](C)[C@@H](O)[C@H](C)[C@@]2(O)C[C@@H](O)[C@H](C)[C@@H](C(C)C)O2)OC1=O`, the Potency is 0.245 µM (active).

For the molecule `Clc1cccc(N2CCNCC2)c1`, the activity (max response) is 2.07%.

With `CCNc1nc(Cl)nc(NCC)n1`, the activity (max response) is -2.51%.

`Cc1[nH]ncc1-c1cc2nc([C@@H]3CC4CCN3CC4)[nH]c(=O)c2s1`: the Potency is 28.2 µM (active).

Regarding `CN1C(=O)NC(=O)C(C)(C2=CCCCC2)C1=O` (configuration not stated), the activity (max response) is -0.484%.

`O=C(N/N=C/c1ccc([N+](=O)[O-])o1)c1cc([N+](=O)[O-])cc([N+](=O)[O-])c1O`: the activity (max response) was -8.68%.

For the molecule `C[C@@H](C1CC[C@@]2(O)C3=CC(=O)[C@@H]4C[C@@H](O)[C@@H](O)C[C@]4(C)[C@H]3CC[C@]12C)[C@H](O)CCC(C)(C)O` (some centres not stated), the activity (max response) was -1.09%.
